This is an account of results in the antibiotic and cytotoxicity screens of Wong et al. (2023).

Screen size: about 39,000 compounds; about 3,300 (8.5%) were called active. Many of the other results were omitted from the sample, so actives are more common in it than they were.

The subject of this assay is HepG2. Nature of the assay: cytotoxicity call (relative viability < 0.9). To be noted: 10 µM.
In the case of `COc1ccc(S(=O)(=O)Nc2ccc3c(c2)CC(=O)N([C@@H](C)CO)C[C@H](C)[C@H](CN(C)S(C)(=O)=O)O3)cc1`, the cytotoxicity call was “inactive”. The entry for `COc1ccc(S(=O)(=O)N(C)C[C@H]2Oc3ccc(NC(=O)CCCN(C)C)cc3C(=O)N([C@@H](C)CO)C[C@@H]2C)cc1` is “inactive”; for `C[C@H]1CN([C@@H](C)CO)C(=O)c2cc(C#Cc3ccccc3)cnc2O[C@H]1CN(C)S(=O)(=O)c1ccccc1F` it is “inactive”; for `C[C@@H]1CN([C@@H](C)CO)C(=O)Cc2cc(NC(=O)Cc3ccccc3)ccc2O[C@H]1CN(C)C(=O)Nc1cccc2ccccc12` it is “inactive”. As to `Cc1ccc(S(=O)(=O)Nc2ccc3c(c2)C(=O)N([C@H](C)CO)C[C@@H](C)[C@@H](CN(C)Cc2ccccc2)OCCCC[C@@H](C)O3)cc1`, the cytotoxicity call is “inactive”. In the case of `CCCN(C)C[C@H]1OCCCC[C@@H](C)Oc2ccc(NC(=O)Nc3ccc(F)cc3)cc2C(=O)N([C@H](C)CO)C[C@@H]1C`, the cytotoxicity call is “inactive”. Turning to `Cc1cc(-c2ccccc2)nc(SCc2ccccc2)c1C#N`, the cytotoxicity call is “active”. The entry for `COc1cc2c3cc1Oc1cc(ccc1O)O[C@H]1c4c(cc(OC)c(O)c4Oc4ccc(cc4)C[C@@H]3N(C)CC2)CCN1C` is “inactive”. To `COc1ccc(S(=O)(=O)Nc2ccc3c(c2)C(=O)N([C@H](C)CO)C[C@@H](C)[C@H](CN(C)C(=O)NC2CCCCC2)OCCCC[C@H](C)O3)cc1` belongs “inactive”; to `C[C@@H]1OC2=C(Cl)C(=O)N3CCC[C@H]3C[C@@]21O`, “inactive”; to `CN(C)C(=O)CN1C[C@]23CN(Cc4cnn(C)c4)C[C@@H](C[C@@H]2S1(=O)=O)O3`, “inactive”. In the case of `CCCNC(=O)Nc1ccc2c(c1)C(=O)N(C)C[C@@H](OC)[C@@H](C)CN(Cc1ccc(-c3ccccn3)cc1)[C@H](C)CO2`, the cytotoxicity call was “inactive”.

`C[C@H](CO)N1C[C@H](C)[C@H](CN(C)Cc2ccc(C(F)(F)F)cc2)Oc2ccc(NC(=O)Cc3cn(C)c4ccccc34)cc2C1=O`: the cytotoxicity call is “inactive”.

Turning to `COc1ccc(NC(=O)Nc2ccc3c(c2)C(=O)N([C@@H](C)CO)C[C@@H](C)[C@H](CN(C)Cc2ccccc2)OCCCC[C@H](C)O3)cc1`, the cytotoxicity call is “active”. The entry for `CN1C(=O)c2cc(NS(C)(=O)=O)ccc2OC[C@@H]2O[C@H](CC(=O)N3CCOCC3)CC[C@@H]21` is “inactive”.

For the compound `Nc1ccc(O)cc1`, the cytotoxicity call was “active”. Regarding `C[C@@H]1CN([C@H](C)CO)C(=O)c2cc(NC(=O)Nc3ccc(C(F)(F)F)cc3)ccc2O[C@@H]1CN(C)Cc1ccc(-c2ccccc2)cc1`, the cytotoxicity call was “active”. In the case of `C[C@@H]1CN([C@@H](C)CO)C(=O)Cc2cc(NC(=O)c3ccncc3)ccc2O[C@@H]1CN(C)Cc1ccc(Oc2ccccc2)cc1`, the cytotoxicity call is “active”. Regarding `CC(C)NC(=O)Nc1ccc2c(c1)CC(=O)N([C@@H](C)CO)C[C@@H](C)[C@@H](CN(C)Cc1ccc(-c3ccccc3)cc1)O2`, the cytotoxicity call is “inactive”. In the case of `C[C@@H]1CN([C@H](C)CO)C(=O)c2cccc(NS(=O)(=O)c3ccc(Cl)cc3)c2O[C@H]1CN(C)C(=O)Nc1ccc(C(F)(F)F)cc1`, the cytotoxicity call was “inactive”. To `COc1ccc2c3c([nH]c2c1)[C@@H](CO)N(CC1CCCC1)C[C@]13CCN(CC1)C(=O)Nc1cccc(c1)F` belongs “inactive”; to `C[C@@H]1CN([C@@H](C)CO)C(=O)Cc2cc(NC(=O)Cn3cnnn3)ccc2O[C@@H]1CN(C)Cc1ccc(Oc2ccccc2)cc1`, “inactive”. The entry for `O=C(C[C@H]1C=C[C@H](NC(=O)C2CC2)[C@H](CO)O1)NCCCN1CCOCC1` is “inactive”. As for `COc1ccc(CN(C)C[C@H]2OCCCC[C@@H](C)Oc3ccc(NS(=O)(=O)c4c(C)noc4C)cc3C(=O)N([C@H](C)CO)C[C@H]2C)cc1`, the cytotoxicity call was “inactive”. For `C[C@H](CO)N1C[C@H](C)[C@@H](CN(C)C(=O)Nc2cccc3ccccc23)OCCCC[C@H](C)Oc2ccc(NC(=O)c3ccncc3)cc2C1=O`, the cytotoxicity call is “inactive”. For the compound `CCCNS(=O)(=O)c1c[nH]c(C(=O)OC)c1`, the cytotoxicity call was “inactive”. To `C[C@@H]1CCCCO[C@H](CN(C)C(=O)Nc2cccc3ccccc23)[C@H](C)CN([C@@H](C)CO)C(=O)c2cc(NC(=O)Nc3ccc4c(c3)OCO4)ccc2O1` belongs “inactive”; to `C[C@@H]1CCCCO[C@H](CN(C)S(=O)(=O)c2ccccc2)[C@H](C)CN([C@@H](C)CO)C(=O)c2cc(NS(=O)(=O)c3cn(C)cn3)ccc2O1`, “inactive”. To `OCCc1ccc(O)c(O[C@H]2O[C@@H](CO)[C@@H](O)[C@@H](O)[C@@H]2O)c1` belongs “inactive”; to `C[C@@H]1CN([C@@H](C)CO)C(=O)c2cccc(NC(=O)C3CCCCC3)c2O[C@@H]1CN(C)Cc1ccc(C(F)(F)F)cc1`, “inactive”.

As to `Cc1noc(C)c1NC(=O)Nc1ccc2c(c1)C(=O)N([C@@H](C)CO)C[C@@H](C)[C@H](CN(C)S(=O)(=O)c1ccccc1)OCCCC[C@@H](C)O2`, the cytotoxicity call is “inactive”. To `C[C@H](CO)N1C[C@H](C)[C@H](CN(C)Cc2ccc(C(=O)Nc3ccccc3N)cc2)OCc2cnnn2CCCC1=O` belongs “inactive”; to `CCCNC(=O)Nc1ccc2c(c1)OC[C@H](C)N(C(=O)C1CCOCC1)C[C@H](C)[C@H](OC)CN(C)C2=O`, “inactive”; to `C[C@@H]1CN([C@H](C)CO)C(=O)CCCn2cc(nn2)CO[C@H]1CN(C)C(=O)Nc1ccc2c(c1)OCO2`, “inactive”. The entry for `NNC(=O)CCCCCCC(=O)NO` is “inactive”; for `Cn1cnc(S(=O)(=O)N2CC[C@@H](O)[C@@H]2Cc2cnn(C)c2)c1` it is “inactive”; for `O=C(C[C@@H]1CC[C@@H]2[C@H](COC[C@@H](O)CN2S(=O)(=O)c2ccc(Cl)cc2)O1)N[C@@H]1CCN(Cc2ccccc2)C1` it is “inactive”.

In the case of `C[C@@H]1CN([C@@H](C)CO)C(=O)c2cccc(NS(=O)(=O)c3cn(C)cn3)c2O[C@H]1CN(C)CC1CC1`, the cytotoxicity call is “inactive”. As to `C[C@@H]1CN([C@H](C)CO)S(=O)(=O)c2ccc(C#CC3CC3)cc2O[C@H]1CN(C)Cc1ccc(F)cc1`, the cytotoxicity call was “active”. The entry for `C[C@@H]1CN([C@@H](C)CO)C(=O)c2cccc(NC(=O)C3CCCCC3)c2O[C@@H]1CN(C)C(=O)Nc1ccc(C(F)(F)F)cc1` is “inactive”; for `C[C@@H]1CN([C@@H](C)CO)C(=O)c2cc(NC(=O)Nc3ccccc3)ccc2O[C@@H]1CN(C)C(=O)Nc1ccc(C(F)(F)F)cc1` it is “inactive”.
